# Assay outcomes: PubChem BioAssay, National Center for Advancing Translational Sciences (NCATS)
# POLB inh: inhibitors of human DNA polymerase beta | Potency, µM (titrated, usually from 114 µM), for the others: top-dose activity change, negative = inhibition, hits mostly inhibitors | Pol beta primer extension/strand displacement, fluorescence kinetic | 340,000 compounds, 1.3% hits | AID 485314; note: potency is the fitted concentration of half-maximal effect; % is set by controls: 0 for no effect and ±100 for the full control effect
#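 Kinetic readout of DNA synthesis with strand displacement by Pol beta. Compound and 10 nM enzyme sit 15 min at room temperature; 50 nM substrate starts the reaction, read immediately and at 10 min.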
# PI5P4Ka inh: PI5P4K alpha (human) kinase inhibition; PI5P4Kalpha enzyme, ADP-Glo luminescence, 60 min; stronger effect = lower value; P48426; max response, %; AID 652105; 330,000 compounds, 1.2% hits; active = max response of -50% or lower; inconclusive = between -30% and -50%; inactive = -30% or higher; note: value at the top dose of about 77 µM; % is set by controls: 0 for no effect and ±100 for the full control effect
# Target sequence (P48426 whole entry, looked up): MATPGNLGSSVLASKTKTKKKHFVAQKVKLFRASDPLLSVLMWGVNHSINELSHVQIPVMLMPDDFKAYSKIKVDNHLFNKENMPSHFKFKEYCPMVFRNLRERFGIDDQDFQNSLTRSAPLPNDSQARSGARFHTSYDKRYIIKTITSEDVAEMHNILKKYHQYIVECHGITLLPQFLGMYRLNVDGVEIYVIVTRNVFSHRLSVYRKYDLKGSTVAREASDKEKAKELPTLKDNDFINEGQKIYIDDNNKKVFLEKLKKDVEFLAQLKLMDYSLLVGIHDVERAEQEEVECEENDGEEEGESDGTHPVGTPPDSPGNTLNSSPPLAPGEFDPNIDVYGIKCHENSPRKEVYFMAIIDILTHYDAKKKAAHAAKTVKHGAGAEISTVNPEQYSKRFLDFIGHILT
#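 qHTS, 1536-well: enzyme/substrate mix, compound by pin tool, 5 microM ATP final; RT 60 min; ADP-Glo reagents 1 (45 min) then 2 (30 min); luminescence.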
# WRN inhibitor: blocks human WRN helicase. Potency, µM (series often up to 114 µM), without a hit: at the highest dose activity change, negative = inhibition, actives largely listed as inhibitors. Q14191. WRN helicase unwinding, fluorescent forked duplex, kinetic. AID 651768. 360,000 compounds, 0.46% hits; note: potency is the fitted concentration of half-maximal effect; % is set by controls: 0 for no effect and ±100 for the full control effect; nearly all actives have a fitted effect of over 55% in size
#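 WRN at 20 nM final was preincubated with compound for 15 min at room temperature; reaction started with 100 nM forked duplex oligonucleotide carrying fluorophore and quencher plus 2 mM ATP (final). Unwinding followed kinetically by red fluorescence (ex 525/em 598 nm).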
# Pol eta inh: blocks human DNA polymerase eta activity. AID 588591. Q9Y253. recombinant Pol eta, fluorescent DNA replication assay. 390,000 compounds, 1.2% hits. Potency, µM (titrated, usually from 114 µM), without a hit: at the top dose activity change, negative = inhibition, actives largely listed as inhibitors; note: potency is the fitted concentration of half-maximal effect; % is set by controls: 0 for no effect and ±100 for the full control effect
#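 Pol eta (10 nM) was preincubated with compounds for 15 min at room temperature, after which fluorescent replication substrate (50 nM final) was added to start the reaction. Fluorescence was read kinetically at 0 and 10 min.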
# Pol iota inh: blocks human DNA polymerase iota activity; 390,000 compounds, 1% hits; Potency, µM (titrated, usually from 115 µM), without a hit: top-dose activity, negative = inhibition, most hits filed as inhibitors; Q9UNA4; Pol iota fluorescent replication assay, 10 min; AID 588590; note: potency is the fitted concentration of half-maximal effect
#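 Fluorescent replication assay read twice, at 0 min and 10 min after adding 50 nM (final) substrate. Enzyme (10 nM) and compounds were first incubated 15 min at room temperature; enzyme-free buffer wells were negative controls.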
# POLK inh: inhibitors of human DNA polymerase kappa | Q9UBT6 | purified Pol kappa, fluorescent DNA synthesis assay, 10 min | Potency, µM (top dose mostly 107 µM), without a hit: at the top dose activity, negative = inhibition, actives largely listed as inhibitors | 400,000 compounds, 0.53% hits; note: potency is the fitted concentration of half-maximal effect; % is set by controls: 0 for no effect and ±100 for the full control effect
#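 Kinetic fluorescence readout at 0 and 10 min followed reaction start with substrate at 50 nM final. Beforehand, enzyme (10 nM Pol kappa) stood 15 min with compound at room temperature; buffer-only wells were negative controls.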
# Starred values were filed as active, the others as inactive; ? = inconclusive; . = no result shown; [ ] = another dose, or the depositor's remark. Most compounds without a hit are left out; they make up all but 2.8% or so of the library. Unless noted, calls come from the whole dose curve; as a rule, active = well fitted curve in the direction sought with a large enough effect; inconclusive = small, poorly fitted or top-dose-only effect, or another doubt; inactive = no such curve, though single readings can be large; an effect the other way counts as inactive or inconclusive.
SMILES,POLB inh,PI5P4Ka inh,WRN inhibitor,Pol eta inh,Pol iota inh,POLK inh
COC(C[C@@H]1O[C@@H]1[C@H](O)[C@H](C)OCc1ccccc1)OC,-10%,-86*,-8%,-7%,-21%,-3%
N#Cc1c(N2CCN(c3ccc(F)cc3)CC2)nc(N)c2c(N)nc3c(c12)CC(=O)N3C1CC1,3%,-50*,-13%,-8%,137%,-9%
Cc1ccc(N2CCN(S(=O)(=O)c3ccc4oc(=O)ccc4c3)CC2)c(C)c1,8%,0,-8%,-11%,15%,0%
CC1(C)C(=O)Nc2ccccc2N1C(=O)COc1ccc(S(=O)(=O)N2CCOCC2)cc1Cl,25µM*,?,-31%[57.1 µM],?,?,-19%
O=C(CN1CCOCC1)N/N=C/c1ccc(-c2ccc(C(=O)O)cc2)o1,?,-17,-8%,40µM*,0%,-29%
COc1cccc(=O)c2c(C)n(CC(=O)c3ccccc3)c(C)c12,22µM*,?,-13%,?,?,-27%
Cc1ccc(C)c(N(CC(=O)N/N=C/c2ccc(-c3ccc([N+](=O)[O-])cc3)o2)S(=O)(=O)c2ccccc2)c1,2%,.,-21%,-2%,398%,-9%
O=C(CSc1nnc(NC(=O)c2ccccc2)s1)NCc1ccco1,3.2µM*,-11,-5%,-10%,-9%,-17%
CCN(CC)c1ncnc2c1ncn2[C@H]1CN(Cc2ccc(OC)cc2)C[C@@H](CO)O1,.,0,2%,.,.,.
COc1cccc(-c2nc(SCc3cccc(Br)c3)n3[nH]c(=O)cc3n2)c1,13µM*,.,.,?,?,-43%
CCOc1ccc(NC(=S)Nc2ccc3nsnc3c2)cc1,?,-12,-5%[11.6 µM],22µM*,10µM*,-4%
CC(C)N(C(=O)Nc1ccc2nsnc2c1)C(C)C,10µM*,?,?,8.9µM*,1µM*,50µM*
CC(=O)Oc1cc(OC(C)=O)c2c(=O)cc(-c3ccc(OC(C)=O)c(OC(C)=O)c3)oc2c1,.,.,.,.,.,8.9µM*
CN1OC[C@@H]2CN(C(=S)NCCc3ccccc3)[C@H](c3ccc(N4CCCCC4)cc3)C[C@@H]21,.,3,6%,.,.,.
COc1ccc(OC)c2c(C)c(C)[nH]c12,28µM*,3,2%,-17%,-16%,-10%
O=C(NCc1ccccc1)[C@]1(C(F)(F)F)C[C@H](CCC2CCCCC2)CCCO1,.,.,.,.,13%,-1%
CCc1ccccc1NC(=O)Cn1ccn(-c2ccc(OC)cc2)c(=O)c1=O,34%,-3,1%,6%,6%,-5%
CCC(=O)OCCCNc1nc(-c2ccc(Cl)cc2)nc2ccccc12,-6%,.,.,-16%,-7%,-13%
O=C(CCS(=O)(=O)c1ccccc1)Nc1ccc2c(c1)OCO2,11µM*,?,-6%,-8%,?,?
Cc1ccc(S(=O)(=O)N(C)C[C@@H]2OCc3cnnn3CCCC(=O)N([C@H](C)CO)C[C@H]2C)cc1,.,5,5%,-6%,.,.
CCOC(=O)c1ccc(N2CSC3=C(C#N)C(c4cccs4)CC(=O)N3C2)cc1 (stereo unspecified),0%,-70*,1%,-3%,-7%,-14%
COc1ccccc1N1CSC2=C(C#N)C(c3ccc(SC)cc3)CC(=O)N2C1 (stereo unspecified),25µM*,-83*,-24%,45µM*,?,?
O=C(COC(=O)c1cc(Cl)cc(Cl)c1)NCc1ccco1,.,-26,-3%[11.6 µM],56µM*,?,?
Cc1cccc(C(=O)OCc2cc(=O)n3nc(-c4cccs4)sc3n2)c1,20µM*,.,.,?,89µM*,?
Cc1ccccc1OCC(=O)OCC(=O)c1c[nH]c2ccccc12,.,3,-6%,-23%,28%,-8%
SMILES,POLB inh,PI5P4Ka inh,WRN inhibitor,Pol eta inh,Pol iota inh,POLK inh
CCCCCN1CN(S(=O)(=O)c2cccs2)c2nc3ccccc3nc21,-2%,-7,-4%,-18%,-11%,3%
CCCOc1ccc(-c2c(C(=O)N/N=C(\C)c3cccnc3)nnn2-c2nonc2N)cc1,1%,-2,-1%,4%,45µM*,-31%
Cc1c(NC(=O)C(C)OC(=O)c2c3c(nc4ccccc24)CCC3)c(=O)n(-c2ccccc2)n1C (stereo unspecified),?,?,?,50µM*,32µM*,-24%
O=C(CCS(=O)(=O)c1ccc2c(c1)NC(=O)CS2)NCCc1ccccc1,11%,-1,-2%,-3%,-2%,-19%
Cc1cc2nc(-c3ccc(SCc4ccccn4)nc3)[nH]c2cc1C,?,-25,?,-26%,45µM*,-6%
Cc1cc(C)nc(SCCc2ccncc2)n1,-2%,-14,0%,-11%,22µM*,2%
CN(C)c1ccc(/C=C2\CCC/C(=C\c3ccccc3)C2=O)cc1,0%,25,50µM*,?,?,1%
O=C(Nc1ccc([N+](=O)[O-])cc1)C(=O)Nc1cccc(C(=O)O)c1,-20%,-60*,-2%,-7%,32%,5%
Cc1nc2scc(-c3ccc(C(C)(C)C)cc3)c2c(=O)n1N,2%,-20,-9%[57.1 µM],89µM*,?,-25%
COc1ccc(/C=C2/CCc3ccccc3C2=O)cc1OC,0%,3,-8%,-24%,11%,-14%
C#CCN(C[C@H]1[C@H](OC(=O)NCc2ccc(OC)c(OC)c2)[C@H](OC(=O)NCc2ccc(OC)c(OC)c2)C[C@@H](C(=O)OC)[C@H]1C(=O)OC)S(=O)(=O)c1ccc(C)cc1,.,-10,6%,-11%,.,.
CCC(Oc1ccc(C)c(C)c1)C(=O)N1CCCN(C)CC1 (stereo unspecified),2%,-8,11%,-9%,18%,-4%
Cc1cc(Cl)ccc1OCC(=O)Nc1c(C(=O)c2ccccc2)oc2ccccc12,20%,.,.,-5%,11%,-2%
CCOc1ccc(/C=N/NC(=O)c2cc3c(OC)cc(OC)cc3[nH]2)cc1OC,?,2,-26%,?,24%,-8%
O=C(N/N=C/c1ccc[nH]1)c1ccc(COc2cccc3cccnc23)cc1,1%,-6,-3%,-22%,73%,3%
O=C(NNC(=O)c1ccccc1F)c1ccc2nc[nH]c2c1,?,-7,-4%,?,-25%,-15%
Cc1nc(SCC(=O)Nc2ccc(Cl)cc2C(F)(F)F)[nH]c(=O)c1Cc1ccccc1,10%,.,.,-9%,14%,1%
COc1ccc(C)cc1NC(=O)CN1c2ccccc2S(=O)(=O)c2ccccc21,55%,.,.,-3%,?,-18%
Cc1ccccc1-c1noc(C(C)NC(=O)c2ccco2)n1 (stereo unspecified),-22%,-3,4%,-13%,16%,-5%
Cc1cn2c(=O)cc(COC(=O)c3cccc(NC(=O)c4ccccc4C)c3)nc2s1,7%,.,.,-16%,18%,-12%[60.1 µM]
